“And” between values parts separate entries of the source, which are not always exact repeats. Equal entries are not always repeated. Out of some 73,000 compounds screened, about 350 (0.48%) were called active. Another 17% or so got no clear call; they are omitted. Calls come from the whole dose curve; as a rule, active = well fitted activation curve with a large enough effect in the main read-out, with a control signal flat (not every such curve was filed as active); inconclusive = small, poorly fitted or top-dose-only effect, or a change in a side signal; inactive = no such curve, though single readings can be large or run the other way; reference of the percent scale not stated here. Only a selection was taken, and actives are over-represented in it overall.
Tests used:
[1] = qHTS Assay for Agonists of the Thyroid Stimulating Hormone Receptor; details: HEK293-CNG-TSHR cells, membrane potential dye, cAMP; measured here: parental cells max response
In short: (§1)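 cAMP rise detected as CNG-channel membrane depolarization by fluorescent dye (emission 590 nm), 30 min after compound, following 60 min dye loading containing 100 uM RO 20-1724 at room temperature. Cells: TSHR/CNG HEK 293, with parental CNG HEK 293 as control.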

[2] = biological target: Thyrotropin receptor (Homo sapiens) (UniProt P16473); assay: as above; details: HEK293-CNG-TSHR cells (CNG channel as cAMP sensor), membrane potential dye, cAMP; series mostly up to 57.1 µM
In short: as §1
Potency is the fitted concentration of half-maximal effect.

Thyrotropin receptor (Homo sapiens), sequence (P16473 whole entry, looked up): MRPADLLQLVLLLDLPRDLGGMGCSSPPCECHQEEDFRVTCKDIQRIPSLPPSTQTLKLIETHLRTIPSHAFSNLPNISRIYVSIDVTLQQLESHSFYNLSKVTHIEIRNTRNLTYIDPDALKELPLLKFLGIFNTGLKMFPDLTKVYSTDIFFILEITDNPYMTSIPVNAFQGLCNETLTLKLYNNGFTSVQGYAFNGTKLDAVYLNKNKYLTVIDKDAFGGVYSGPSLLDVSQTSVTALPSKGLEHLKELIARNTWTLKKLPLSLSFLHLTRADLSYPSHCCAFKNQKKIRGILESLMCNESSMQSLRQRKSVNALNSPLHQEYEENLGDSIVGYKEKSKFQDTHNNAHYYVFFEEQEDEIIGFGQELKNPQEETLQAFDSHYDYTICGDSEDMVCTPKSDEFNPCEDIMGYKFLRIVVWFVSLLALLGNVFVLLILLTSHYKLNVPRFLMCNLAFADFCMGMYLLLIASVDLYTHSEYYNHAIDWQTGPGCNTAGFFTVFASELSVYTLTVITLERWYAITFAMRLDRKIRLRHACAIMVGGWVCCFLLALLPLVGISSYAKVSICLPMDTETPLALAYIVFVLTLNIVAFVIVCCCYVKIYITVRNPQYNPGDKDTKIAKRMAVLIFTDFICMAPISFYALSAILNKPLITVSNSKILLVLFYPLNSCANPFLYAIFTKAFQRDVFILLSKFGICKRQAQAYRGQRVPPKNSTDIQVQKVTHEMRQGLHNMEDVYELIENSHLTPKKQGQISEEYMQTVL

Structure (SMILES)	activation [1]	activation [2]	Potency [2]
CC1(C)OC(C(O)(c2ccccc2)c2ccccc2)C(C(O)(c2ccccc2)c2ccccc2)O1 (centres undefined)	25.8%	15.4% [at 11.4 µM] (inactive)	
Cc1cccc(C(=O)O)c1	12.6%		inactive
CN1CCN(c2ncc3nc(-c4ccc(Cl)cc4)c(=O)n(-c4ccccc4)c3n2)CC1	-23%		inactive
CCCS(=O)(=O)N1CCCC(C(=O)NCc2ccco2)C1 (centres undefined)	10.5%		inactive
CC(C)(C)c1ccc(OC2C=CC(C#Cc3ccccc3)OC2CO)cc1 (centres undefined)	12.6%	1.96% [at 11.4 µM] (inactive)	
Cc1cc(C)cc(C#CC2C=CC(Oc3ccc(C4CCCC4)cc3)C(CO)O2)c1 (centres undefined)	16.7%	5.07% [at 11.4 µM] (inactive)	
O=C1C[C@@H](O)[C@@H](O)[C@H]2[C@@H]3C(=O)N(Cc4ccc5c(c4)OCO5)C(=O)[C@@H]3CC[C@H]12	0.478% and -2.17%	1.51% [at 11.4 µM] (inactive) and -4.05% [at 11.4 µM] (inactive)	
CCc1ccc(-c2nnn(Cc3nn[nH]n3)n2)cc1	16%		inactive
Nc1nonc1C(=O)NCCc1ccccc1	-2.18%		inactive
CCc1c(C)sc(NC(=O)OC)c1C(=O)N1CCOCC1	-1.6%		inactive
COc1ccc(-c2nnc(SC(=O)N3c4ccccc4Sc4ccccc43)o2)cc1	-13.7%	-19.2% [at 11.4 µM] (inactive)	
COC(=O)C1(C)C=CC2(CCCCC2)N1C(C)=O (centres undefined)	19.4%		inactive
COC(=O)[C@@]1(Cc2ccc(F)cc2)[C@H]2c3cc(C(=O)N4CCCC4)n(C[C@H](O)CO)c3C[C@H]2CN1C(=O)c1ccccc1	12.9%		inactive
O=C(Cn1nnc2ccccc2c1=O)Nc1cc(C(F)(F)F)ccc1N1CCOCC1	17.2%		inactive
COC(=O)[C@@]1(Cc2ccc(F)cc2)[C@@H]2[C@@H](CC(=O)[C@H]2CC(=O)C(=O)N2CCCC2)CN1C(=O)c1ccccc1	18.8%		inactive
Cc1ccc(NC(=O)N2CCC(C(=O)NCc3ccc(F)cc3)CC2)cc1	-2.62%		inactive
Cn1nc(-c2ccc(N3CCOCC3)c(NC(=O)c3ccccc3)c2)c2ccccc2c1=O	29.3%		25.1 µM (active)
CC(C)c1ccc2c([Si](C)(C)C)c3c(nc2c1)-c1cccc(=O)n1C3	2.88%		inactive
O=c1c(-c2ccc(F)c(F)c2)nc2cncnc2n1-c1ccccc1	19.9%		inactive
Cn1cccc1C(=O)N1CCC[C@@]2(CCN(Cc3nccs3)C2)C1	1.41%		inactive
C=CCn1cnc2scc(-c3ccccc3)c2c1=O	-2.42%		inactive

Structure (SMILES)	activation [1]	activation [2]	Potency [2]
CCCn1c(C)nc2c(NCCCCN(CC)CC)nc(C)nc21	4.8%		inactive
CCOC(=O)c1c(NC(=O)CCC(=O)NCc2ccco2)sc2c1CCCC2	12.9%		inactive
COC(=O)CSC1=C(C#N)C(c2ccccc2OC)C(C(=O)OC)C(=O)N1 (centres undefined)	-3.31%	-3.47% [at 11.4 µM] (inactive)	
O=C(CC1Nc2ccccc2NC1=O)Nc1ccccc1 (centres undefined)	-1.43%		inactive
CC1CN(c2cc(=O)n(Cc3ccc(F)cc3)c(=O)[nH]2)CC(C)O1 (centres undefined)	3.44%		inactive
CC(C)(C)c1ccc(NC(=O)NCc2ccco2)cc1	3.69%		3.98 µM (active)
CO[C@H]1COC(=O)[C@@H](OCc2ccccc2)/C=C\[C@H](C)[C@@H](OC)COC(=O)[C@H](OCc2ccccc2)/C=C\[C@@H]1C	-2.98%	-1.59% [at 11.4 µM] (inactive)	
COC(=O)C1(C)C=CCN1C(=O)c1ccccc1 (centres undefined)	22%		inactive
O=C(Cc1nn[nH]n1)NCCC1=CCCCC1	15.8%		inactive
O=C(O)c1ccc(Cl)c(S(=O)(=O)Nc2ccccc2Cl)c1	5.29%		inactive
CO[C@@H]1COC(=O)[C@H](Cc2ccccc2)NC(=O)C/C=C\[C@@H](C)[C@H](OC)COC(=O)[C@@H](C)NC(=O)C/C=C\[C@H]1C	8.45% and -4.16%	-6.09% [at 11.4 µM] (inactive) and -4.32% [at 11.4 µM] (inactive)	
CCOC(=O)c1cnc(-n2nc(C)cc2C)nc1-n1nc(C)cc1C	1.88%		3.16 µM (active)
CO[C@H]1COC(=O)[C@@H](C)NC(=O)C/C=C\[C@@H](C)[C@H](OC)COC(=O)C/C=C\[C@@H]1C	2.45%	-73.4% [at 11.4 µM] (inactive)	
COc1cccc(N2CCN(C3CC(=O)N(c4ccc(Cl)cc4)C3=O)CC2)c1 (centres undefined)	-14.4%	-19.1% [at 11.4 µM] (inactive)	
c1ccc(-c2nnc3n2NC(c2ccc4c(c2)OCO4)S3)cc1 (centres undefined)	27.8%		25.1 µM (active)
COC(=O)C(C)Sc1ccc2nnc(-c3cccc(F)c3)n2n1 (centres undefined)	2.29%		inactive
COC(=O)C(C(=O)OC)[C@@H]1CCCC(=O)C1	4.23%	-9.31% [at 11.4 µM] (inactive)	
Cn1c(=O)n2n(c1=O)[C@H]1[C@H](O)[C@H]3O[C@H]3C(=O)[C@H]1CC2	0.42%	-7.07% [at 11.4 µM] (inactive)	
COc1ccc(/C=C/NC(=O)Cc2ccc(OC)c(OC)c2)cc1	28.5% and 7.24%	10.9% [at 11.4 µM] (inactive) and -1.69% [at 11.4 µM] (inactive)	
CO[C@H]1COC(=O)[C@H](Cc2ccccc2)NC(=O)C/C=C\[C@@H](C)[C@H](OC)COC(=O)C/C=C\[C@@H]1C	25.1%	10.2% [at 11.4 µM] (inactive)	
Cc1ccc2c(c1)sc1ncc(NC(=O)c3ccccc3)c(=O)n12	11.7%		inactive

Structure (SMILES)	activation [1]	activation [2]	Potency [2]
CC(C)N(C(=O)Cn1c(SCC(=O)N2CCN(c3ccccc3)CC2)nc2ccccc21)C(C)C	11.2%		inactive
CCc1ccccc1N(CC(=O)NCCSCc1ccco1)S(C)(=O)=O	6.61%	16.8% [at 11.4 µM] (inactive)	
CN(C)C(=O)c1ccc(-c2cncnc2Nc2ccccc2)cc1	-2.37%		inactive
CCC(Sc1nncn1C)C(=O)Nc1nnc(-c2ccc(Cl)cc2)s1 (centres undefined)	-6.53%		inactive
CCN(CC)CCCCn1c(-c2ccccc2)nc2c(N3CCOCC3)nc(C)nc21	25%		inactive
C#CCCCCCCCCCCCCCCCC(=O)O	7.8%		inactive
CN1CCC(CNC(=O)c2ccc(-n3c(=O)c(=O)[nH]c4ccccc43)cc2)CC1	-0.798%		inactive
CCOc1cc(/C=N/O)cc(Br)c1OC	15%	4.51% [at 11.4 µM] (inactive)	
O=C(c1ccccc1)c1ccc2nc(N3CCCCC3)c3nncn3c2c1	3.47%		inactive
Cc1ccccc1NC(=O)NCc1ccco1	1.97%		inactive
COc1ccccc1CN1CC2(CCN(S(=O)(=O)c3ccccc3)CC2)C1	7.71%		inactive
CCC(C)(C)N=C(NC#N)Nc1cccnc1	0.273%		inactive
CO[C@@H]1COC(=O)C/C=C\[C@H](C)[C@@H](NS(=O)(=O)c2ccc(C)cc2)COC(=O)C/C=C\[C@@H]1C	2.07% and 4.9%	-0.576% [at 11.4 µM] (inactive) and -0.527% [at 11.4 µM] (inactive)	
CCCCCCn1c(SCC(=O)c2ccccc2)nc2c1c(=O)[nH]c(=O)n2C	-2.08%	3.88% [at 11.4 µM] (inactive)	
COC(=O)[C@@]1(Cc2ccc(F)cc2)[C@H]2c3cc(C(=O)N(C)C)n(CCc4c[nH]c5ccc(OC)cc45)c3C[C@H]2CN1C(=O)c1ccccc1	3.36%		inactive
O=C(COC(=O)C12CC3CC(CC(C3)C1)C2)NCc1ccco1	-8.57%		0.794 µM (active)
Cc1c2c(nc3ccccc13)-c1cccc(=O)n1C2	-3.79%		inactive
COc1ccc(-c2nnn(Cc3nc(N)nc(N4CCCCC4)n3)n2)cc1	22%		31.6 µM (active)
O=C(O)CCC(=O)N(Cc1cccs1)Cc1cccs1	4.58%		inactive
O=C(c1cccs1)N1CCN(Cc2ccc3c(c2)OCO3)CC1	-2.72%		inactive
O=C(CC1(O)C(=O)N(CN2CCOCC2)c2ccccc21)c1ccccc1 (centres undefined)	1.28%		inactive

Structure (SMILES)	activation [1]	activation [2]	Potency [2]
COc1ccc(S(=O)(=O)Nc2ccc(S(=O)(=O)N3CCCCC3)cc2)cc1OC	-4.42%		inactive
CCC[C@@H]1C[C@@]1(CCC)C(NC(=O)c1ccc(-c2ccccc2)cc1)c1cccc(Cl)c1 (some centres undefined)	-2.94%		inactive
c1ccc2nc(C3=NCCN3)cnc2c1	-2.21%		inactive
COc1ccc2oc(=O)c(C(=O)N3CCCc4ccccc43)cc2c1	-9.12%		inactive
Cc1ccc2oc(=O)ccc2c1	1.36%		inactive
O=C1[C@H]2[C@H]3[C@H](O)[C@H](O)C/C(=N/OCc4ccccc4)[C@H]3CC[C@@H]2C(=O)N1Cc1ccccc1	-2.25%	-22.5% [at 11.4 µM] (inactive)	
CO[C@H]1COC(=O)CCC[C@@H](C)[C@H](OC)COC(=O)[C@@H](C)NC(=O)C/C=C\[C@@H]1C	4.76%	0.571% [at 11.4 µM] (inactive)	
CC(C)CN1CCc2nc(-c3ccccc3)c3c(c2C1)COC(C)C3 (centres undefined)	-2.08%	-2.84% [at 11.4 µM] (inactive)	
C#CCC(C(=O)OC)(C(=O)OC)C(C[N+](=O)[O-])c1ccccc1 (centres undefined)	-0.955%	7.7% [at 11.4 µM] (inactive)	
CC(=O)OCC1OC(C#CCCCc2ccccc2)C=CC1OC(C)=O (centres undefined)	-0.905%	0.607% [at 11.4 µM] (inactive)	
Fc1ccc(-c2nnc3sc(-c4ccc5c(c4)OCO5)nn23)cc1	23.4%		inactive
CCOc1ccc(-c2nnn(CC(=O)N3CCN(c4ccc(OC)cc4)CC3)n2)cc1OCC	-8.4%		inactive
CCCCCCN(C(=O)CCCCCN1C(=O)NC(c2ccc(C(F)(F)F)cc2)C(C(=O)OCc2ccccc2)=C1C)C(C(=O)NCCCC)c1ccc(OCC(=O)OC)c(C(=O)OC)c1 (centres undefined)	18.9%		inactive
CCc1cc(=O)oc2cc(OCC(=O)N3CCCc4ccccc43)ccc12	-4.75%		25.1 µM (active)
Cc1occc1C(=O)N1CCCc2ccccc21	23.6%		inactive
O=C(O)[C@@H](O)Cc1ccccn1	4.67%	-3.52% [at 11.4 µM] (inactive)	
COC(=O)c1cn(-c2ccccc2)nc1-c1cccnc1	9.42%		inactive
OC(CCl)CCl	12.9%		inactive
COc1cc(Cl)c(S(=O)(=O)n2cnc(C)c2)cc1Cl	12.1%	13.5% [at 11.4 µM] (inactive)	

— PubChem BioAssay AID926 (National Center for Advancing Translational Sciences (NCATS), 2007)
